# Measurements published in PubChem BioAssay (NCATS).
# Records with an inconclusive call do not appear. Activity calls are given as the source filed them. Unless noted, calls follow the shape of the dose curve; as a rule, active = well fitted curve in the direction sought with a large enough effect; inconclusive = small, poorly fitted or top-dose-only effect, or another doubt; inactive = no such curve, though single readings can be large; an effect the other way counts as inactive or inconclusive.
# Experiments:
# [1] = qHTS to identify inhibitors of the type 1 interferon - major histocompatibility complex class I in skeletal muscle: primary screen against the NCATS Pharmaceutical Collection (AID 1347407)
# Procedure, shortened: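 Compounds […] were added to CRISPR-engineered HLA-B-HiBiT C25cl48 human myoblasts with 4.0 ng/ml IFN-beta. After 24 hrs at 37 C, cells were lysed and HiBiT luminescence measured.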
# [2] = qHTS to identify inhibitors of the type 1 interferon - major histocompatibility complex class I in skeletal muscle: primary screen against the NCATS LOPAC collection (AID 1347405)
# Procedure, shortened: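 IFN-beta-stimulated (4 ng/ml) HLA-B HiBiT knock-in myoblasts, compound-treated 24 hrs up to 46 uM final; signal via LgBiT complementation and furimazine luminescence.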
# [3] = qHTS for inhibitors of adenylyl cyclases using a fission yeast platform: a pilot screen against the NCATS LOPAC library (AID 1347410)
# Procedure, shortened: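 GFP from fbp1-GFP reporter, read by Acumen laser cytometry, indicates AC inhibition in fission yeast expressing AC9, GNAS and PDE4D2. Cells grown 18 h in the dark at 30C with compounds, final up to 57 uM.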
# [4] = qHTS to identify inhibitors of the type 1 interferon - major histocompatibility complex class I in skeletal muscle: primary screen against the NCATS Mechanism Interrogation Plate v5.0 (MIPE) Libary (AID 1347411)
# Procedure, shortened: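 IFN-beta-driven (4 ng/ml) HLA-B-HiBit expression in CRISPR-tagged C25cl48 myoblasts; compounds 11-pt, 1:3, max 46 uM, 24 hr exposure; lytic NanoLuc complementation luminescence.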
# [5] = qHTS for inhibitors of ER calcium dysfunction: SERCaMP assay screened against the NCATS CANVASS Library (AID 1347393)
# Excerpt: (§1) Natural products and their derivatives continue to be wellsprings of nascent therapeutic potential. However, many laboratories have limited resources for biological evaluation, leaving their previously isolated or synthesized compounds largely or completely untested. To address this issue, the Canvass library of natural products was assembled (https://tripod.nih.gov/canvass), in collaboration with academic and industry researchers, for quantitative high-throughput screening (qHTS) across a diverse set of cell-based and biochemical assays. The pure (>85% purity by liquid chromatography/mass spectrometry [LC/MS]) Canvass library of 346 natural products were submitted by 45 academic laboratories and companies around the world. We collected pure natural products to circumvent deconvolution and structure elucidation due to time and resource limitations. The library was formatted into 1536-well plates and evaluated in 50 qHTS (in an 11-pnt concentration series) bioassays with broad scope of disease-relevant mechanisms. The resulting data set from 50 different assays was then systematically analyzed to identify overall trends and specific natural products with interesting biological activities. […]
# SERCaMP assay protocol: 1. […] Luminescence signal was obtained via the ViewLux plate reader (Perkin Elmer) using the clear emission filter and 1x binning, 5 seconds exposure settings.
# [6] = Vero-766 cells viability qHTS against the NCATS CANVASS Library: Counterscreen for Zika virus inhibition assay (AID 1347394)
# Procedure, shortened: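 CellTiter Glo luminescence measured cytotoxicity after 72 h at 37C in uninfected Vero 766 cells, plated at 1000 cells/well. Compounds were applied in an 11-point series. Wells without cells defined 100% inhibition.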
# [7] = qHTS for inhibitors of Wild type Zika virus screened against the NCATS CANVASS Library (AID 1347396)
# Procedure, shortened: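 Using ATP-based luminescence (CellTiter Glo), this screen scores rescue of Vero 766 cells from wild-type Zika killing at 72 h post-infection. Compounds are tested in a concentration series.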
# [8] = Viability qHTS for inhibitors of the SERCaMP assay screened against the NCATS CANVASS Library (AID 1347400)
# Procedure, shortened: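 Measures loss of viability in SERCaMP reporter SH-SY5Y cells treated for 48 h with compounds; luminescent ATP detection by CellTiter-Glo.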
# [9] = Redox Reaction Profiling qHTS: Assay Interference Panel against the NCATS CANVASS Library (AID 1347401)
# Excerpt: as §1, with “The pure (>85% purity by liquid chromatography/mass spectrometry [LC/MS]) Canvass library of 346 natural products were submitted by 45 academic laboratories and companies around the world. We collected pure natural products to circumvent deconvolution and structure elucidation due to time and resource limitations.” left out
# Redox Profiling assay protocol: 1. […] An initial fluorescence readout was obtained using the ViewLux plate reader (PerkinElmer) using a 525 nm excitation and a 598 nm emission filters. […] After incubation, the final fluorescence readout was obtained using the ViewLux plate reader (PerkinElmer) using a 525 nm excitation and a 598 nm emission filters.
# [10] = qHTS for inhibitors of Rabies Virus screened against the NCATS CANVASS Library (AID 1347402; calls by dose curve)
smiles,measurement,setting,value
CC1COC2(c3ccccc3Cl)c3cc(Cl)ccc3NC(=O)CN12 (stereo not given),Potency,[1],inactive
CC[n+]1c(-c2ccccc2)c2cc(N)ccc2c2ccc(N)cc21,Potency,[1],inactive
COc1cc(C[C@@H](C)N)c(OC)cc1C,Potency,[1],inactive
COP(=O)(OC)OC=C(Cl)Cl,Potency,[1],inactive
ClCc1cccc(Cl)c1,Potency,[1],inactive
Clc1ccc(C(OCCN2CCCCC2)c2ccccc2)cc1 (stereo not given),Potency,[1],inactive
C1CN2CCC1CC2,Potency,[1],inactive
O=C(N[C@H]1N=C(c2ccccc2F)c2cccc3c2N(CC3)C1=O)c1cc2ccccc2[nH]1,Potency,[1],inactive
CN(C)C(=O)Oc1cc(OC(=O)N(C)C)cc(C(O)CNC(C)(C)C)c1 (stereo not given),Potency,[1],inactive
COC(=O)C1=CCCN(C)C1,outcome,[2],inactive
same,outcome,[3],inactive
CCN(CC)CCOC(=O)C(C)(c1ccccc1)c1ccccc1,Potency,[1],inactive
C=CC[C@]1(O)CC[C@H]2[C@@H]3CCC4=CC(=O)CCC4=C3C=C[C@@]21C,Potency,[1],inactive
CN1C(=O)[C@@H](NC(=O)c2cc3ccccc3[nH]2)N=C(c2ccccc2)c2ccccc21,Potency,[1],inactive
CN1CCC(N(Cc2ccccc2)c2ccccc2)CC1,Potency,[1],inactive
CCOC(=O)NC(C)(C)Cc1ccc(Cl)cc1,Potency,[1],inactive
N#Cc1nn(-c2c(Cl)cc(C(F)(F)F)cc2Cl)c(N)c1S(=O)C(F)(F)F (stereo not given),Potency,[1],inactive
COc1ccc(C(=O)N2CCCC2=O)cc1,outcome,[2],inactive
same,Potency,[1],inactive
same,outcome,[3],inactive
same,Potency,[4],inactive
CN(C)CCc1c[nH]c2ccccc12,outcome,[5],inactive
same,outcome,[6],inactive
same,outcome,[7],inactive
same,outcome,[8],inactive
same,outcome,[9],inactive
same,outcome,[10],inactive
same,Potency,[1],inactive
Cc1cccc(Cc2cnc[nH]2)c1C,Potency,[1],inactive
NC(=O)CN1CCCC1=O,outcome,[2],inactive
same,Potency,[1],inactive
same,outcome,[3],inactive
Sc1ccccc1Cl,Potency,[1],inactive
CC1Sc2c(C(=O)O)c(=O)c3cc(F)c(N4CCNCC4)cc3n21 (stereo not given),Potency,[1],inactive
CN1CCc2cc(Cl)c(O)cc2[C@H]2c3ccccc3CC[C@@H]21,Potency,[1],inactive
CCCCCCCCC(=O)NCc1ccc(O)c(OC)c1,Potency,[1],inactive
CCN1CCCC1CNC(=O)C(O)(c1ccccc1)c1ccccc1 (stereo not given),Potency,[1],inactive
CC(Cc1ccc2c(c1)OCO2)NO (stereo not given),Potency,[1],inactive
Nc1ccccc1C(=O)OCC(O)CO (stereo not given),Potency,[1],inactive
COP(=O)(OC)C(O)C(Cl)(Cl)Cl (stereo not given),Potency,[1],inactive
CC[C@H](O)C(C[C@H](C)N(C)C)(c1ccccc1)c1ccccc1,Potency,[1],inactive
COc1ccc2[nH]cc(CCN(C(C)C)C(C)C)c2c1,Potency,[1],inactive
O=C(O)c1nn(Cc2ccc(Cl)cc2Cl)c2ccccc12,outcome,[2],inactive
same,Potency,[1],inactive
same,outcome,[3],inactive
same,Potency,[4],inactive
C[C@]12C=CC(=O)C=C1CC[C@@H]1[C@@H]2CC[C@@]2(C)[C@H]1CC[C@]2(C)O,Potency,[1],inactive
Cc1nnc2n1-c1sc(CCc3ccc(CC(C)C)cc3)cc1C(c1ccccc1Cl)=NC2C (stereo not given),Potency,[1],inactive
CC[C@H]1C[C@H]2[C@@H]3CCC4=CC(=O)CC[C@@H]4[C@H]3CC[C@]2(C)[C@H]1O,Potency,[1],inactive
COc1cc(CC#N)cc(OC)c1OC,Potency,[1],inactive
